Measurements taken from PMC5540273 (PLoS ONE, 2017).

Columns and labels:
Settings in all cases: concentration: 1 μM, replicates: in singlicate; n = 1
TRPM6 = system: TRPM6
TSSK1B = system: TSSK1B
TSSK3 = system: TSSK3
TTK = system: TTK
TXK = system: TXK
[1] = system: TYK2(JH1domain-catalytic)
[2] = system: TYK2(JH2domain-pseudokinase)
TYRO3 = system: TYRO3
ULK1 = system: ULK1
ULK2 = system: ULK2
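Further: KINOMEscan kinase panel screen.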

CN(C)c1cc(-c2ccc3c(N)n[nH]c3c2)nc(N)n1 [GSK2219329]
%Inh (TRPM6): 13% | %Inh (TSSK1B): 0% | %Inh (TSSK3): 6% | %Inh (TTK): 0% | %Inh (TXK): 97.2% | %Inh [1]: 14% | %Inh [2]: 25% | %Inh (TYRO3): 0% | %Inh (ULK1): 0% | %Inh (ULK2): 0%

CCn1c(-c2ccoc2)nc2cnccc21 [SB-733887]
%Inh (TRPM6): 52% | %Inh (TSSK1B): 0% | %Inh (TSSK3): 6% | %Inh (TTK): 0% | %Inh (TXK): 28% | %Inh [1]: 27% | %Inh [2]: 50% | %Inh (TYRO3): 0% | %Inh (ULK1): 29% | %Inh (ULK2): 4%

Cc1nn2c(=O)cc(N3CCOCC3)nc2n1Cc1cccc(Cl)c1Cl [GSK2342769]
%Inh (TRPM6): 0% | %Inh (TSSK1B): 0% | %Inh (TSSK3): 6% | %Inh (TTK): 0% | %Inh (TXK): 13% | %Inh [1]: 10% | %Inh [2]: 4% | %Inh (TYRO3): 0% | %Inh (ULK1): 17% | %Inh (ULK2): 0%

COc1cc2ncn(-c3cc(OCCCc4ccccc4)c(C(N)=O)s3)c2cc1OC [GSK205189]
%Inh (TRPM6): 0% | %Inh (TSSK1B): 0% | %Inh (TSSK3): 10% | %Inh (TTK): 12% | %Inh (TXK): 0% | %Inh [1]: 0% | %Inh [2]: 0% | %Inh (TYRO3): 0% | %Inh (ULK1): 2% | %Inh (ULK2): 0%
